Test results from PubChem BioAssay (Tox21).
Results filed as inconclusive are left out. The source made the active and inactive calls. Calls follow the shape of the dose curve; as a rule, active = well fitted cell-killing curve with a large enough effect in the repeat runs; inconclusive = weak or mixed curves, or effect the other way; inactive = flat fitted curve, though single readings scatter.

Assay: qHTS assay to identify small molecule antagonists of the androgen receptor (AR) signaling pathway using the MDA cell line in the presence of 0.5 nM R1881 - cell viability counter screen (AID 1259242); also: nearly all actives have a fitted effect of over 45% in size
Settings: MDA-kb2 viability, CellTiter-Fluor protease fluorescence, 16 h; series mostly up to 92.4 µM
Excerpt: U.S. Tox21 Program National Center for Advancing Translational Sciences [NCATS] NIH Chemical Genomics Center [NCGC] U.S. Environmental Protection Agency [EPA] National Institutes of Environmental Health Sciences [NIEHS] National Toxicology Program [NTP] U.S. Food and Drug Administration [FDA] Tox21 Assay Overview: Androgen receptor (AR) is an important member of the nuclear receptor family. Its signaling plays a critical role in AR-dependent prostate cancer and other androgen related diseases. Considerable attention has been given in the past decades to develop methods to study and screen for the environmental chemicals that have the potential to interfere with metabolic homeostasis, reproduction, developmental and behavioral functions. Therefore AR binding assay for screening androgen antagonists can be used to identify potential endocrine disruptors. MDA-kb2 cells (from ATCC, deposited by Wilson et al.) were used to screen for AR inhibitors against Tox21 compound libraries. These cells are human breast carcinoma cells that were stably transfected with a luciferase reporter gene under control of the MMTV promoter that contains response elements for both androgen receptor (AR) and glucocorticoid receptor (GR). The current screening for identification of AR inhibitors against Tox21 libraries used lower concentration of (0.5 nM) R1881 as a stimulator. The cytotoxicity of the Tox21 compound libraries against MDA-kb2 cell line was tested by measuring live-cell protease activity using CellTiter-Fluor assay in the same wells.
Tox21 Assay Protocol Summary: MDA-kb2 cells (cells cultured without CO2) were dispensed at 3,000 cells/well in 4 uL of culture medium into white wall/solid-bottom 1536-well plates (Corning Life Sciences, Corning, NY) using a Multidrop Combi (ThermoFisher Scientific, Waltham, MA) dispenser. After the assay plates were incubated at a 37C and 0% CO2 for 5 hr, 23 nL of compounds dissolved in DMSO, positive controls or DMSO only was transferred to the assay plate by a Pintool station (Kalypsys, San Diego, CA). The transfer of compounds was followed by the addition of 1 uL of 0.5 nM (final concentration) agonist (R1881)/culture medium using a Flying Reagent Dispenser (FRD, Aurora Discovery, San Diego, CA). The plates were incubated at 37C and 0% CO2 for 16 hr. For cytotoxicity assay, 1 uL of CellTiter-Fluor reagent (Promega Corporation, Madison, WI) was added to each well using the FRD and after 30 min incubation at 37C and 0% CO2, The fluorescence intensity was measured using ViewLux plate reader (PerkinElmer, Shelton, CT).

Question: Which outcome does the source give for `[Ca+2]` here?
Answer: inactive

Question: For `CC(=O)Nc1ccc(OCC(O)CNC(C)C)cc1` (stereo not given), which outcome is on record?
Answer: inactive

Question: With `CCOc1ccc2nc(S(N)(=O)=O)sc2c1` as the compound, how does the outcome read?
Answer: inactive

Question: For `N[C@@H](CCC(=O)O)C(=O)O`, which outcome is on record?
Answer: inactive

Question: For `CC(C)(C)C(=O)c1ccccc1`, which outcome is on record?
Answer: inactive

Question: With `CCC1C(=O)OCC1Cc1cncn1C` (stereo not given) as the compound, how does the outcome read?
Answer: inactive

Question: Which outcome does the source give for `Cc1ccc(-c2ccccc2C#N)cc1` here?
Answer: inactive

Question: For `C=COC(=O)C(C)(CC)CCC(C)C` (stereo not given), which outcome is on record?
Answer: inactive

Question: With `CC(C)=CCC/C(C)=C/C#N` as the compound, how does the outcome read?
Answer: inactive

Question: With `C=CCCCCCCCCC(=O)OCC` as the compound, how does the outcome read?
Answer: inactive

Question: With `COc1cccc(OC)c1C(=O)N[C@@H]1C(=O)N2[C@@H]1SC(C)(C)[C@@H]2C(=O)O` as the compound, how does the outcome read?
Answer: inactive

Question: With `NCCCC(N)(C(=O)O)C(F)F` (stereo not given) as the compound, how does the outcome read?
Answer: inactive

Question: Which outcome does the source give for `CN1[C@@H]2CC[C@H]1CC(OC(=O)C(O)c1ccccc1)C2` (stereo not given in full) here?
Answer: inactive

Question: Which outcome does the source give for `CC(=O)c1ccc2ccccc2c1` here?
Answer: inactive

Question: For `C=C(C)C(=O)OCC(O)CO` (stereo not given), which outcome is on record?
Answer: inactive

Question: With `Nc1ccncc1N` as the compound, how does the outcome read?
Answer: inactive

Question: For `Nc1ccn([C@@H]2O[C@H](CO)[C@@H](O)C2(F)F)c(=O)n1`, which outcome is on record?
Answer: inactive

Question: Which outcome does the source give for `CC(CO)(CO)[N+](=O)[O-]` here?
Answer: inactive

Question: Which outcome does the source give for `CO[Si](C)(OC)c1ccccc1` here?
Answer: inactive

Question: Which outcome does the source give for `CCC(C)(CCCC(C)C)OC(C)=O` (stereo not given) here?
Answer: inactive

Question: For `CC(C)NNC(=O)c1ccncc1`, which outcome is on record?
Answer: inactive

Question: With `CC(=O)Oc1cccc(C)c1` as the compound, how does the outcome read?
Answer: inactive

Question: Which outcome does the source give for `CCN(Cc1ccccc1)c1ccccc1` here?
Answer: inactive

Question: Which outcome does the source give for `CC(C)(N)C#N` here?
Answer: inactive

Question: With `[O-][n+]1cccc(CO)c1` as the compound, how does the outcome read?
Answer: inactive

Question: Which outcome does the source give for `CC(C)CC(C)(N)C#N` (stereo not given) here?
Answer: inactive

Question: Which outcome does the source give for `CC(C)c1ccc2ncccc2c1` here?
Answer: inactive

Question: For `CN(C)CCCN(C)CCCN(C)C`, which outcome is on record?
Answer: inactive

Question: With `CC[N+](CC)(CC(=O)Nc1c(C)cccc1C)Cc1ccccc1` (tested in a mixture with another compound) as the compound, how does the outcome read?
Answer: inactive

Question: For `CC1=C(C/C=C(\C)CCC[C@H](C)CCC[C@H](C)CCCC(C)C)C(=O)c2ccccc2C1=O`, which outcome is on record?
Answer: inactive

Question: For `NS(=O)(=O)Cc1noc2ccccc12`, which outcome is on record?
Answer: inactive

Question: For `O=S(=O)(O)c1cccc(S(=O)(=O)O)c1`, which outcome is on record?
Answer: inactive

Question: For `CCOC(=O)c1cnc2c(cnn2CC)c1NN=C(C)C`, which outcome is on record?
Answer: inactive

Question: For `NO`, which outcome is on record?
Answer: inactive

Question: With `C[C@H]1C[C@H]2[C@@H]3CCC4=CC(=O)C=C[C@]4(C)[C@H]3C(=O)C[C@]2(C)[C@@]1(O)C(=O)CO` as the compound, how does the outcome read?
Answer: inactive

Question: Which outcome does the source give for `Cc1onc(-c2c(Cl)cccc2Cl)c1C(=O)Cl` here?
Answer: inactive

Question: Which outcome does the source give for `c1ccc2sc(SN3CCOCC3)nc2c1` here?
Answer: inactive

Question: For `c1ccc(CCc2ccccc2)cc1`, which outcome is on record?
Answer: inactive

Question: Which outcome does the source give for `Nc1ccn([C@@H]2O[C@H](CO)[C@@H](O)[C@@H]2O)c(=O)n1` here?
Answer: inactive

Question: With `CC(C#N)(CCC(=O)O)N=NC(C)(C#N)CCC(=O)O` (stereo not given) as the compound, how does the outcome read?
Answer: inactive
